From PubChem BioAssay AID1159580 (chemical genetic matrix, 2015)
The whole screen tested about 5,500 compounds, of which about 2,000 (36%) were called active. About 18% were inconclusive and are not listed. Rule as the data show it: active = normalized growth mostly below about 0.91 (no sharp cut-off); inconclusive = no clear call, values can overlap the other calls; inactive = mostly above about 0.92. The list shows a part of the results.

Experiment: chemical genetic growth profiling, strain panel (AID 1159580);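 also: tested at 20 µM; growth read once vehicle control cultures reached saturation at 30 °C; 1 = growth at the plate median or of vehicle wells; lower values mean less growth of the strain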
Conditions: growth OD

Measured: normalized growth

C#C[C@]1(O)CCC2C3CCC4=CC(=O)CC[C@@H]4C3CC[C@@]21CC (stereo not given in full)
active: S. cerevisiae deletion strains, locus YLR262C, strain YPT6 (second series), active compounds read low 0.829
inactive: S. cerevisiae deletion strains, locus YJR066W, strain TOR1, active compounds read low 0.91 | S. cerevisiae deletion strains, locus YKL009W, strain mrt4, active compounds read low 0.96 | S. cerevisiae deletion strains, locus YKL068W, active compounds read low 0.999 | S. cerevisiae deletion strains, locus YKL085W, strain MDH1 (second series), active compounds read low 0.988 | S. cerevisiae deletion strains, locus YKL085W, strain MDH1, active compounds read low 0.988 | S. cerevisiae deletion strains, locus YKL160W, strain elf1, active compounds read low 0.988 | S. cerevisiae deletion strains, locus YKL190W, strain CNB1, active compounds read low 1.01 | S. cerevisiae deletion strains, locus YKR001C, strain vps1, active compounds read low 1 | S. cerevisiae deletion strains, locus YKR026C, strain gcn3, active compounds read low 1 | S. cerevisiae deletion strains, locus YKR091W, strain srl3, active compounds read low 0.993 | S. cerevisiae deletion strains, locus YLL001W, strain dnm1, active compounds read low 0.987 | S. cerevisiae deletion strains, locus YLL026W, active compounds read low 1 | S. cerevisiae deletion strains, locus YLL041C, strain sdh2, active compounds read low 0.99 | S. cerevisiae deletion strains, locus YLR027C, strain aat2, active compounds read low 0.989 | S. cerevisiae deletion strains, locus YLR039C, strain RIC1, active compounds read low 0.949 | S. cerevisiae deletion strains, locus YLR058C, strain SHM2, active compounds read low 0.998 | S. cerevisiae deletion strains, locus YLR102C, strain apc9, active compounds read low 0.992 | S. cerevisiae deletion strains, locus YLR113W, strain HOG1, active compounds read low 0.946 | S. cerevisiae deletion strains, locus YLR221C, strain rsa3, active compounds read low 0.997 | S. cerevisiae deletion strains, locus YLR258W, strain gsy2, active compounds read low 1 | S. cerevisiae deletion strains, locus YLR262C, strain YPT6, active compounds read low 0.903 | S. cerevisiae deletion strains, locus YLR268W, strain sec22, active compounds read low 0.958 | S. cerevisiae deletion strains, locus YLR320W, strain mms22, active compounds read low 0.96 | S. cerevisiae deletion strains, locus YLR330W, strain CHS5, active compounds read low 0.991 | S. cerevisiae deletion strains, locus YLR342W, strain FKS1 (second series), active compounds read low 0.983 | S. cerevisiae deletion strains, locus YLR342W, strain FKS1, active compounds read low 0.985 | S. cerevisiae deletion strains, locus YLR357W, strain rsc2, active compounds read low 1.06 | S. cerevisiae deletion strains, locus YLR370C, strain arc18, active compounds read low 0.984 | S. cerevisiae deletion strains, locus YLR371W, strain rom2, active compounds read low 0.992 | S. cerevisiae deletion strains, locus YLR384C, strain iki3, active compounds read low 0.992 | S. cerevisiae deletion strains, locus YLR418C, strain cdc73, active compounds read low 1.03 | S. cerevisiae deletion strains, locus YML016C, strain PPZ1, active compounds read low 0.989 | S. cerevisiae deletion strains, locus YML032C, strain rad52, active compounds read low 0.977 | S. cerevisiae deletion strains, locus YML120C, strain ndi1, active compounds read low 1.01 | S. cerevisiae deletion strains, locus YML124C, strain tub3, active compounds read low 0.988 | S. cerevisiae deletion strains, locus YMR058W, strain fet3, active compounds read low 0.987 | S. cerevisiae deletion strains, locus YMR078C, strain ctf18, active compounds read low 0.989 | S. cerevisiae deletion strains, locus YMR125W, strain sto1, active compounds read low 1 | S. cerevisiae deletion strains, locus YMR129W, active compounds read low 0.983 | S. cerevisiae deletion strains, locus YMR205C, strain PFK2, active compounds read low 0.989 | S. cerevisiae deletion strains, locus YMR223W, strain ubp8, active compounds read low 0.987 | S. cerevisiae deletion strains, locus YMR231W, strain pep5, active compounds read low 0.999 | S. cerevisiae deletion strains, locus YMR307W, strain GAS1, active compounds read low 1.12 | S. cerevisiae deletion strains, locus YNL067W, strain RPL9B, active compounds read low 1.01 | S. cerevisiae deletion strains, locus YNL071W, strain lat1, active compounds read low 0.992 | S. cerevisiae deletion strains, locus YNL128W, strain TEP1, active compounds read low 0.988 | S. cerevisiae deletion strains, locus YNL153C, strain GIM3, active compounds read low 1.01 | S. cerevisiae deletion strains, locus YNL183C, strain NPR1, active compounds read low 0.922 | S. cerevisiae deletion strains, locus YNL209W, strain ssb2, active compounds read low 0.993 | S. cerevisiae deletion strains, locus YNL233W, strain BNI4, active compounds read low 0.992 | S. cerevisiae deletion strains, locus YNL248C, strain rpa49, active compounds read low 1 | S. cerevisiae deletion strains, locus YNL250W, strain rad50, active compounds read low 0.988 | S. cerevisiae deletion strains, locus YNL271C, strain bni1, active compounds read low 0.982 | S. cerevisiae deletion strains, locus YNL298W, strain CLA4, active compounds read low 0.961 | S. cerevisiae deletion strains, locus YNL307C, strain MCK1, active compounds read low 0.98 | S. cerevisiae deletion strains, locus YNL322C, strain KRE1 (second series), active compounds read low 1 | S. cerevisiae deletion strains, locus YNR049C, strain mso1, active compounds read low 1 | S. cerevisiae deletion strains, locus YNR052C, strain pop2, active compounds read low 0.964 | S. cerevisiae deletion strains, locus YOL006C, strain TOP1, active compounds read low 1.03 | S. cerevisiae deletion strains, locus YOL012C, strain htz1 1.51 | S. cerevisiae deletion strains, locus YOL147C, strain pex11, active compounds read low 0.994 | S. cerevisiae deletion strains, locus YOR001W, strain rrp6, active compounds read low 0.967 | S. cerevisiae deletion strains, locus YOR061W, strain CKA2, active compounds read low 0.983 | S. cerevisiae deletion strains, locus YOR069W, strain VPS5, active compounds read low 0.991 | S. cerevisiae deletion strains, locus YOR070C, strain gyp1, active compounds read low 0.995 | S. cerevisiae deletion strains, locus YOR080W, strain dia2, active compounds read low 0.996 | S. cerevisiae deletion strains, locus YOR083W, strain WHI5, active compounds read low 0.997 | S. cerevisiae deletion strains, locus YOR106W, strain vam3, active compounds read low 0.997 | S. cerevisiae deletion strains, locus YOR136W, strain idh2, active compounds read low 0.991 | S. cerevisiae deletion strains, locus YOR144C, strain elg1, active compounds read low 0.994 | S. cerevisiae deletion strains, locus YOR184W, strain ser1, active compounds read low 0.912 | S. cerevisiae deletion strains, locus YOR231W, strain MKK1, active compounds read low 0.983 | S. cerevisiae deletion strains, locus YOR265W, strain rbl2, active compounds read low 1 | S. cerevisiae deletion strains, locus YOR270C, strain vph1, active compounds read low 0.957 | S. cerevisiae deletion strains, locus YOR290C, strain snf2, active compounds read low 0.98 | S. cerevisiae deletion strains, locus YOR316C, strain cot1, active compounds read low 0.989 | S. cerevisiae deletion strains, locus YPL051W, strain arl3, active compounds read low 0.979 | S. cerevisiae deletion strains, locus YPL055C, strain LGE1, active compounds read low 1.04 | S. cerevisiae deletion strains, locus YPL078C, strain atp4, active compounds read low 0.996 | S. cerevisiae deletion strains, locus YPL106C, strain sse1, active compounds read low 1.06 | S. cerevisiae deletion strains, locus YPL240C, strain hsp82, active compounds read low 1 | S. cerevisiae deletion strains, locus YPL241C, strain CIN2, active compounds read low 1 | S. cerevisiae deletion strains, locus YPL256C, strain CLN2, active compounds read low 0.963 | S. cerevisiae deletion strains, locus YPR119W, strain clb2, active compounds read low 1 | S. cerevisiae deletion strains, locus YPR141C, strain kar3, active compounds read low 0.983 | S. cerevisiae deletion strains, locus YPR163C, strain tif3, active compounds read low 0.99 | S. cerevisiae deletion strains, locus YPR167C, strain met16, active compounds read low 0.988 | S. cerevisiae deletion strains, strain wtn01, active compounds read low 0.973 | S. cerevisiae strains, strain wild type, active compounds read low 1.02
